About 83,000 compounds went through this panel and 20% of them were active in at least one assay; those are over-represented in the sample as a whole.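 Compound tested at a single concentration for 48 hours in 96-well plates; a percent growth value below 10 was scored as active.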 A number with no mark means an inactive call. Calls of active or inactive are those of the source.
Key:
Test in all cases: NCI-60 one-dose screen, 48 h (100 = growth as untreated, 0 = no growth, -100 = all killed)
Conditions in all cases: 10 µM unless noted
[1] = test system: T-47D breast
[2] = test system: BT-549 breast
[3] = test system: MDA-MB-435 melanoma
[4] = test system: SW-620 colon
[5] = test system: MCF7 breast
[6] = test system: HCT-116 colon
[7] = test system: HCC-2998 colon
[8] = test system: KM12 colon

Row | Compound | growth [1] | growth [2] | growth [3] | growth [4] | growth [5] | growth [6] | growth [7] | growth [8]
1 | O=C(N/N=C/c1ccc(O)cc1O)c1cccnc1 | 26.9% | 59.5% | 63.8% | 44.6% | 7.27% (active) | 29.8% | 35.1% | 58.3%
2 | CCCCCCCCCCCCCCCC(=O)OCC1OC(n2cnc3c(=S)nc(N)[nH]c32)C(OC(=O)CCCCCCCCCCCCCCC)C1OC(=O)CCCCCCCCCCCCCCC (stereo not drawn) | 41.3% | 53% | 59.3% | 78.6% | 35% | 32.6% | 53.6% | 71%
3 | O=C1Nc2ccc(Br)cc2C12CC(c1ccccc1)=NN2 (stereo not drawn) | 71.6% | 47.8% | -21.1% (active) | 18.6% | 18.3% | 22.9% | 75.2% | 30.6%
4 | COc1cc(-c2cnc3nonc3n2)c(OC)c2c1OCO2 | 85.4% | 105% | 111% | 101% | 81.3% | 99.1% | 102% | 103%
5 | C[C@@]1(N2C(=O)OC[C@@H]2c2ccccc2)C(=O)N([C@H](CC(=O)N2CCC(N3CCCCC3)CC2)C(=O)NCc2cccc(C(F)(F)F)c2)[C@@H]1/C=C/c1ccccc1 | 27.4% | 78.1% | 1% (active) | 58.5% | 25.3% | 44.9% | 47.3% | 55.9%
6 | C/C(=C(/c1ccc(O)cc1)c1ccc(OCCN(C)C)cc1)c1ccccc1 | 42.6% | 92.4% | 77.2% | 101% | 32.6% | 68.4% | 97.8% | 81.1%
7 | Cn1c2ccccc2c2c3[nH]c(=O)[nH]c(=O)c3c3c4ccccc4n(C)c3c21 | 42.5% | 39.7% | 36.5% | 33.1% | 32.9% | 17.6% | 73.9% | 24.2%
8 | Nc1nc2ccc(-c3nc4ccc5[nH]ncc5c4c4c3CCC4)cc2s1 | 31.2% | 47.1% | -35.5% (active) | 6.95% (active) | 13% | 15.9% | 50.9% | 25.1%
9 | c1c2c(cc3c1OCO3)Cc1cc3c(cc1Cc1cc4c(cc1C2)OCO4)OCO3 | 108% | 113% | 105% | 109% | 90.8% | 115% | 112% | 126%
10 | CCOC(=O)CC(C)=N | 109% | 103% | 113% | 101% | 95.6% | 102% | 117% | 120%
11 | CCn1cc2c(cc1=O)-c1nc3ccccc3c3ccnc(c13)C2=O | 56.8% | 86.2% | 63.3% | 45.8% | 29.6% | 50% | 78.8% | 78.7%
12 | CCN(CC)C12CCCCC1(C)C(C#N)(C#N)C(C#N)=C(N)O2 (stereo not drawn) | 98.8% | 103% | 96.8% | 109% | 105% | 100% | 96.3% | 106%
13 | CCCCNc1ccc2c3c1cccc3c(=O)n1c3ccccc3nc21 | 35.7% | 98.2% | 111% | 86.4% | 10.3% | 86.7% | 74% | 77.7%
14 | O=C1c2c[n+](Cc3ccccc3)ccc2-c2nc3ccccc3c3ccnc1c23 | -48.4% (active) | -30.7% (active) | -81.8% (active) | -12.9% (active) | -42.3% (active) | -31.5% (active) | -53% (active) | 2.73% (active)
15 | CCOC(=O)C(CC)n1c(=O)c2cc(OC)c(OC)cc2c2cnc3[nH]ccc3c21 (stereo not drawn) | 26.1% | 47.6% | 88.2% | 79.9% | 50.1% | 67.9% | 83.4% | 26%
16 | O=C(O)c1ccc2c(c1Sc1ccccc1)C(=O)c1ccccc1C2=O | 98.6% | 83.8% | 73.1% | 121% | 95.4% | 98.5% | 105% | 101%

Row | Compound | growth [1] | growth [2] | growth [3] | growth [4] | growth [5] | growth [6] | growth [7] | growth [8]
17 | Cc1cc(-c2nc3ccccc3s2)ccc1NC(=O)COc1ccc(Cl)cc1 | 18.9% | 105% | 113% | 106% | 17.5% | 76.7% | 91.8% | 118%
18 | Cc1[nH]n(-c2ccccc2)c2nc3nncc3c(-c3ccc(Cl)cc3)c12 | 93.6% | 111% | 98.1% | 93.3% | 93.9% | 93.9% | 109% | 97%
19 | C/C(Cc1ccc(Cl)cc1)=C(\c1ccc(OCCN2CCCCCC2)cc1)c1ccc(OC(=O)Cc2ccccc2)cc1 | 57.6% | 89.3% | 46.3% | 57.4% | 18.6% | 38.2% | 22.3% | 50.2%
20 | O=C(/C=C\c1ccc2ccccc2n1)c1cc(Cl)ccc1O | 28.3% | 71.5% | 51.8% | 29% | 27.9% | 48.6% | 84.4% | 74.2%
21 | COc1ccc(/C=c2/c(=O)[nH]c3nc4sc(C)c(C)c4c(=O)n23)cc1 | 92.7% | 85.1% | 86.8% | 107% | 93.6% | 93.1% | 113% | 99.2%
22 | COc1cc(-c2c3c(nc4c2c(C)nn4-c2ccccc2)-c2ccccc2C(=O)C3=O)cc(OC)c1OC | 72.4% | 68.4% | -0.815% (active) | 86.2% | 57.7% | 51.5% | 71.1% | 80.8%
23 | CCCCCCCCOC(=O)CC[C@@H](C)[C@H]1CC[C@H]2[C@@H]3[C@H](OC(=O)CCN)C[C@@H]4C[C@H](OC(=O)CCN)CC[C@]4(C)[C@H]3C[C@H](OC(=O)CCN)[C@]12C | 88.8% | 124% | 74.1% | 20% | 10.8% | 49.3% | 84.2% | 77.8%
24 | O=S(=O)(NCCCNc1cc(-c2cn(-c3ccccc3)nc2-c2cccc(O)c2)ccn1)c1ccccc1 | 18.4% | 44.1% | 52.3% | 25.5% | 31.6% | 40% | 22.1% | 30.1%
25 | CC/C(Cc1ccccc1)=C(\c1ccc(OCCN2CCCC2)cc1)c1ccc(OC(C)=O)cc1 | 51.4% | 93.8% | 69.7% | 89.9% | 24.6% | 78.7% | 56.3% | 70.7%
26 | COc1ccc(N(Cc2cc(OC)c(OC)c(OC)c2)C2OC(=O)c3ccccc32)cc1 (stereo not drawn) | 45.8% | 66.1% | -55% (active) | 20.3% | 16.4% | 23% | 43.9% | 27.7%
27 | COc1ccc(C(=O)/C=C/c2c[n+](=O)c3ccc(F)cc3n2[O-])cc1 | 93.1% | 103% | 119% | 109% | 98.9% | 103% | 104% | 113%
28 | Fc1ccc(Cc2ccc(F)cc2)cc1 | 101% | 128% | 114% | 99.1% | 99% | 102% | 114% | 108%
29 | C(=N\Nc1nnn(Cc2ccccc2)n1)/c1ccccc1 | 45.6% | 46.5% | -26.1% (active) | 35.2% | 27.5% | 43.8% | 45.6% | 19.4%
30 | COc1cccc(-c2nc3sccn3c2-c2ccnc(NCCCNS(=O)(=O)c3ccccc3)c2)c1 | -8.88% (active) | 2.07% (active) | 38.5% | 59% | 46.2% | 12.2% | 67.4% | 29.2%
31 | Nc1nc2c(c3ncccc13)C(c1ccc(Cl)c(Cl)c1)Cc1ncccc1-2 (stereo not drawn) | 16% | 31.1% | 6.95% (active) | 21.7% | 12.2% | 18.4% | 41.7% | 21.5%
